According to PubChem BioAssay (NCATS):
Inconclusive results are not listed. Active and inactive are the calls of the source. Unless noted, calls come from the whole dose curve; as a rule, active = well fitted curve in the direction sought with a large enough effect; inconclusive = small, poorly fitted or top-dose-only effect, or another doubt; inactive = no such curve, though single readings can be large; an effect the other way counts as inactive or inconclusive.

Key:
[1] = qHTS to identify inhibitors of the type 1 interferon - major histocompatibility complex class I in skeletal muscle: primary screen against the NCATS Pharmaceutical Collection (AID 1347407); conditions: human skeletal muscle cells, IFN-b-induced MHC-I HiBiT luminescence, 24 h; series mostly up to 45.9 µM;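 note: luminescence of HiBiT knocked into endogenous HLA-B as interferon-induced MHC class I level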
Procedure, shortened: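 Cells were seeded with 4 ng/ml IFN-beta, incubated 1 h, then dosed with compounds over eight 1:5 steps up to 46 uM final. After 24 h at 37 C, HiBiT lytic reagent was added and luminescence read after 10 min lysis in the dark.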

[2] = molecular target: Protein phosphatase 1D (Homo sapiens) (UniProt O15297); experiment: RapidFire Mass Spectrometry qHTS Assay for Modulators of WT P53-Induced Phosphatase 1 (WIP1) (AID 1347424); conditions: WIP1 dephosphorylation of phosphopeptide, RapidFire MS; series mostly up to 63 µM;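 note: amount of dephosphorylated VEPPL-S-QETFS peptide product formed by WIP1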
Procedure, shortened: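 10 nM WIP1 + cpd, 1 h RT; + 2 uM VEPPL-pS-QETFS, 5 min RT; stop 0.5% formic acid; labelled product standard 1 uM; RapidFire MS. Buffer 50 mM Tris pH 7.5, 30 mM MgCl2, 1 mM TCEP.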

[3] = molecular target: Protein phosphatase 1D (Homo sapiens) (UniProt O15297); experiment: Rhodamine-PBP qHTS Assay for Modulators of WT P53-Induced Phosphatase 1 (WIP1) (AID 1347425); conditions: recombinant WIP1, Rhodamine-PBP phosphate fluorescence, real-time; series mostly up to 57.5 µM
Procedure, shortened: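 5 nM WIP1 + 10 uM Rh-PBP, 50 mM Tris pH 7.5, 30 mM MgCl2, 1 mM TCEP, 0.1 mM EGTA, BSA; cpds pinned, 1 hr RT; + 10 uM phosphopeptide; fluorescence 1-min reads x 11 min; delta = f1 - f0.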

[4] = Primary qHTS for inhibitors of La Crosse Virus (LACV) - induced cell death in SH-SY5Y cells (AID 1508616); conditions: SH-SY5Y LACV cytopathicity rescue, ATP luminescence, 6 d; series mostly up to 4.29 µM;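 note: top concentration of the series differs between compounds; higher means more rescue of cells from virus-induced death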
Procedure, shortened: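 Protection against LACV-induced cell death is scored in SH-SY5Y cells exposed to compounds and virus (0.01 MOI) for 6 days. Data normalized to virus-infected DMSO wells and virus-free DMSO wells.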

[5] = molecular target: Calcium and integrin-binding protein 1 (Homo sapiens) (UniProt Q99828); experiment: Primary qHTS for Identification of Calcium Integrin Binding Protein 1 (CIB1) Competitor (AID 1508620); conditions: CIB1-GST / FITC-alphaIIb peptide fluorescence polarization; series mostly up to 114 µM;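 note: GST tagged CIB1 binding a fluorescein labelled alphaIIb integrin peptide tracer; top concentration of the series differs between compounds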
Procedure, shortened: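 CIB1-GST (1 uM final) and compound incubated 15 min at room temperature before adding FITC-alphaIIb peptide tracer (100 nM final). Competition for binding read by fluorescence polarization (ex 480, em 540) after another 15 min at room temperature.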

[6] = Primary qHTS for Huh7 cytotoxicity: counterscreen for inhibitors of MERS-S pseudotyped particle cell entry (AID 1479147; calls by dose curve); conditions: cell viability read-out; series mostly up to 57.1 µM
[7] = Primary qHTS for inhibitors of MERS-S pseudo-typed particle cell entry (AID 1479149; calls by dose curve; note: nearly all actives have a fitted effect of over 60% in size); conditions: MERS-S pseudotyped particle entry, luciferase; series mostly up to 57.1 µM
[8] = Primary qHTS for Vero E6 cytotoxicity: counterscreen for inhibitors of SARS-S pseudo-typed particle cell entry (AID 1479150; calls by dose curve); conditions: cell viability; series mostly up to 57.1 µM

Measured: Potency

Chain of Calcium and integrin-binding protein 1 (Homo sapiens) (Q99828 whole entry, looked up): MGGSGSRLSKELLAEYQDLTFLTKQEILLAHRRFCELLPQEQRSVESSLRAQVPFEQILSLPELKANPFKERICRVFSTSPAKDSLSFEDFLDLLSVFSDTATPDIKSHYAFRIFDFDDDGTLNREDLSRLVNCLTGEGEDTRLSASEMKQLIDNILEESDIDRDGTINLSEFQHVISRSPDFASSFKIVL
Chain of Protein phosphatase 1D (Homo sapiens) (O15297 whole entry, looked up): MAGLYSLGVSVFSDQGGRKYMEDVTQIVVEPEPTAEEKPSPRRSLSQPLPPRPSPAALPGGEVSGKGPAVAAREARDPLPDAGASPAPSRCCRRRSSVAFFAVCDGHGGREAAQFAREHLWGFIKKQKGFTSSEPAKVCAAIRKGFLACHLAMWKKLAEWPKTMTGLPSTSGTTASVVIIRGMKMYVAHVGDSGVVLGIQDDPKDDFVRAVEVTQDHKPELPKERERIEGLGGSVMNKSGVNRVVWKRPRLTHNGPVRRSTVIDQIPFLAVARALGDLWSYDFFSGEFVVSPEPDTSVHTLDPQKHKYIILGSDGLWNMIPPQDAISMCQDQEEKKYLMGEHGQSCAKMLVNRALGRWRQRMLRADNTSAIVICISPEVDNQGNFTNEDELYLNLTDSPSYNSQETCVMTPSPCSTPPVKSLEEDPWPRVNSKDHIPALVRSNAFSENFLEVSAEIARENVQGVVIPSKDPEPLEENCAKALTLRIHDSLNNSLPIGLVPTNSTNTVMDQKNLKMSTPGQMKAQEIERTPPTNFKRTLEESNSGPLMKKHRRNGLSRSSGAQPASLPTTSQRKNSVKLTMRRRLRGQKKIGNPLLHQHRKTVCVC

CC(C)(N)Cc1ccccc1Cl
inactive: [1] | [2] | [3] | [4] | [5]

CCC(C)(C)c1ccc(O)cc1
inactive: [1] | [2] | [3] | [4] | [5]

COc1cc(CCN)cc(OC)c1OC
inactive: [1] | [2] | [3] | [4] | [5]

CC[N+]1(CC)CCC(OC(=O)C(O)(c2ccccc2)c2ccccc2)C1 (stereo not drawn)
inactive: [1] | [2] | [3] | [4] | [5]

C[C@H](N)C(=O)c1ccccc1
inactive: [1] | [2] | [3] | [4] | [5]

C[N+]1(CCF)[C@@H]2CC[C@H]1CC(OC(=O)C(O)(c1ccccc1)c1ccccc1)C2 (stereo partly drawn)
inactive: all assays above

CC(=O)C1CCOC1=O (stereo not drawn)
inactive: [1] | [2] | [3] | [4] | [5]

Clc1cccc(SC2CCNCC2)n1
inactive: [1] | [2] | [3] | [4] | [5]

CCCN(CCC)C(=O)Cc1c(-c2ccc(Cl)cc2)nc2ccc(Cl)cn12
inactive: [1] | [2] | [3] | [4] | [5]

CCC1(CC)C(=O)C=CNC1=O
inactive: [1] | [2] | [3] | [4] | [5]

CC(=O)NC1CCSC1=O (stereo not drawn)
inactive: [1] | [2] | [3] | [4] | [5]

CC(=O)OCC1=C(C(=O)O)N2C(=O)[C@@H](N)[C@H]2SC1
inactive: [1] | [2] | [3] | [4] | [5]

C[C@]12CCC(=O)C=C1CC[C@@H]1[C@H]3CC[C@](C)(O)[C@@]3(C)CC[C@@H]12
inactive: [1] | [2] | [3] | [4] | [5]
